Results as given in PubChem BioAssay (NCATS).
Values joined by “and” are separate entries in the source; they are usually repeats but may differ in a detail not shown here. Equal entries are not always repeated. Results filed as inconclusive are left out. Values without a mark were called inactive. Active and inactive are the calls of the source. The call rests on the fitted dose curve; in most records, active means well fitted curve in the direction sought with a large enough effect; inconclusive means small, poorly fitted or top-dose-only effect, or another doubt; inactive means no such curve, though single readings can be large; an effect the other way counts as inactive or inconclusive.

Experiments:
[1] = Viability qHTS for spleen associated tyrosine kinase inhibitor (SYKi) drug resistant MV4-11 cells (AID 1963824); details: SYKi-resistant MV4-11 viability, CellTiter-Glo, 72 h; series mostly up to 45 µM; further: nearly all actives have a fitted effect of over 35% in size
Summary of the method: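 SYK-inhibitor-resistant MV4-11 AML cells were seeded at 500 per well onto compound and cultured 72 hours (37 °C, 5% CO2). CellTiter-Glo was then added, and after 10 min at room temperature, luminescence gave viability.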

[2] = Cellular viability qHTS for adrenocortical cancer (ACC) cell line SW-13 (AID 1963989); details: SW-13 ACC cells viability, CellTiter-Glo, 48 h; activity (max response): stronger effect = lower value; further: nearly all actives have a fitted effect of over 65% in size;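 on activity (max response): cells grown in serum-free medium with ITS supplement; on the % scale 0 is the no-effect control and ±100 the full control effect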
Summary of the method: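 Viability was read as CellTiter-Glo luminescence after 48 h compound treatment (up to 46 uM final) of SW-13 cells grown serum-free; titration curves were fit with a four-parameter logistic model to give IC50 and efficacy.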

[3] = Cellular viability qHTS for adrenocortical cancer (ACC) cell line NCI-H295R (AID 1963990); details: CellTiter-Glo ATP luminescence, 48 h; series mostly up to 46.1 µM; further: nearly all actives have a fitted effect of over 60% in size;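 on activity change, negative = viability loss: 0% = DMSO only wells and -100% = full killing with cytotoxic reference compound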
Summary of the method: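 CellTiter-Glo ATP luminescence, read 48 h after compound addition, measured viability of NCI-H295R adrenocortical cells grown serum-free with ITS. Final concentrations spanned up to 46 uM. Data normalized to DMSO and doxorubicin, fitted for IC50 and maximal response.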
Potency means the concentration at half of the fitted maximal effect.

| Structure (SMILES) | Potency [1] | activity (max response) [2] | Potency [3] | Potency [2] | viability, % of control [1] | activity change, negative = viability loss [3] |
| --- | --- | --- | --- | --- | --- | --- |
| CC(C)n1cc(-c2ccc3c(c2)N(C)CC3)c2c(NS(=O)(=O)c3ccn(C)n3)ccnc21 | 18.6 µM (active) | 9.47% | inactive | – | – | – |
| CN1Cc2c(N)cccc2C(c2ccccc2)C1 (stereo not given) | inactive | -0.946% | inactive | – | – | – |
| Cc1cccc(Oc2cnc(=O)[nH]c2)c1 | inactive | 6.68% | inactive | – | – | – |
| C[n+]1c2cc(N)ccc2cc2ccc(N)cc21 (tested in a mixture with another compound) | 1.88 µM (active) | – | 1.3 µM (active) | 2.31 µM (active) | – | – |
| CC(=O)N[C@H]1[C@H](O[C@@H]2c3ccc(c(Cl)c3)Oc3cc4cc(c3O[C@@H]3O[C@H](CO)[C@@H](O)[C@H](O)[C@H]3NC(=O)CCCCCCCC(C)C)Oc3ccc(cc3Cl)C[C@H]3NC(=O)[C@H](N)c5ccc(O)c(c5)Oc5cc(O)cc(c5)[C@H](NC3=O)C(=O)N[C@H]4C(=O)N[C@H]3C(=O)N[C@@H]2C(=O)N[C@@H](C(=O)O)c2cc(O)cc(O[C@H]4O[C@H](CO)[C@@H](O)[C@H](O)[C@@H]4O)c2-c2cc3ccc2O)O[C@H](CO)[C@@H](O)[C@@H]1O | inactive | 11.6% | inactive | – | – | – |
| C[C@]12CCC(=O)C=C1[C@@H]1C[C@@H]1[C@H]1[C@@H]3[C@@H]4C[C@@H]4[C@@]4(CCC(=O)O4)[C@@]3(C)CC[C@@H]12 | 21.1 µM (active) and 18.6 µM (active) | -8.86% and -13.4% | inactive | – | – | – |
| NC(=O)c1ccccc1Nc1ccnc(Nc2cccc(O)c2)n1 | 0.326 µM (active) | – | 12.6 µM (active) | 17.8 µM (active) | – | – |
| CN1CCCN=C1COC(=O)C(O)(c1ccccc1)C1CCCCC1 (stereo not given) | inactive | 6.26% | inactive | – | – | – |
| CCNC(=O)CCC/C=C\C[C@@H]1[C@@H](/C=C/C(O)CCc2ccccc2)[C@@H](O)C[C@@H]1O (stereo not given in full) | 14.8 µM (active) | -10.9% | inactive | – | – | – |
| C/C(=C(\CCOP(=O)(O)O)SC(=O)c1ccccc1)N(C=O)Cc1cnc(C)nc1N | – | 11.3% | – | – | 78.4% [at 4.97 µM] | 7.45% [at 3.81 µM] |
| O=C(CS(=O)Cc1ccco1)NC/C=C\COc1cc(CN2CCCCC2)ccn1 (stereo not given) | inactive | 2.9% | inactive | – | – | – |
| CC(=O)[C@H]1CC[C@H]2[C@@H]3C[C@H](C)C4=CC(=O)CC[C@]4(C)[C@H]3[C@@H](O)C[C@]12C | 23.7 µM (active) | 8.53% | inactive | – | – | – |
| C=CC(=O)Nc1cccc(Oc2nc(Nc3ccc(N4CCN(C)CC4)cc3)nc3ccsc23)c1 | 3.32 µM (active) | – | 5.01 µM (active) | 3.16 µM (active) | – | – |
| CC(C)C(C)(C)C(C)(C)C(C)(C)S | 5.45 µM (active) | 7.64% | inactive | – | – | – |
| CC1CCC(n2c3cnccc3c3cnc(Nc4ccc5c(n4)CCN(C(=O)CO)C5)nc32)CC1 (stereo not given) | 164 nM (active) and 170 nM (active) | -7.81% | – | – | – | 3.35% [at 9.17 µM] |
| COc1ccc([C@@H]2CC(=O)c3c(O)cc(O[C@@H]4O[C@H](CO[C@@H]5O[C@@H](C)[C@H](O)[C@@H](O)[C@H]5O)[C@@H](O)[C@H](O)[C@H]4O)cc3O2)cc1O | 8.33 µM (active) | 3.7% | inactive | – | – | – |
| C[C@@H](C1=C(CCN(C)C)Cc2ccccc21)c1ccccn1 | inactive | -0.59% | inactive | – | – | – |
| NC[C@H]1O[C@H](O[C@H]2[C@H](O)[C@@H](O[C@H]3O[C@H](CO)[C@@H](O)[C@H](N)[C@H]3O)[C@H](N)C[C@@H]2N)[C@H](N)C[C@@H]1O | 18.6 µM (active) | 4.38% | inactive | – | – | – |
| CC[C@H](Nc1ncnc2nc[nH]c12)c1nc2cccc(F)c2c(=O)n1-c1ccccc1 | – | -2.88% | inactive | – | 61.7% [at 9.25 µM] | – |
| O=C(/C=C\n1cnc(-c2cc(C(F)(F)F)cc(C(F)(F)F)c2)n1)NNc1ccccn1 | 2.63 µM (active) | – | 3.98 µM (active) | 11.2 µM (active) | – | – |
| Cc1c(-c2c(-c3ccc(F)o3)sc3ncnc(O[C@@H](Cc4ccccc4OCc4ccnn4CC(F)(F)F)C(=O)O)c23)ccc(OCCN2CCN(C)CC2)c1Cl | 0.0132 µM (active) | – | 1.58 µM (active) | 0.199 µM (active) | – | – |
| CC(C)(C)NCC(O)COc1ccccc1OCC1CCCO1 (stereo not given) | 0.015 µM (active) | -5.68% | inactive | – | – | – |
| CC[C@H](NC(=O)[C@H](CS(=O)(=O)CC1CC1)N[C@@H](c1ccc(F)cc1)C(F)(F)F)C(=O)C(=O)NC1CC1 | inactive | -11.3% | inactive | – | – | – |
| COc1nc(N)nc2c1ncn2C1OC(CO)C(O)C1O (stereo not given) | inactive | 12% | inactive | – | – | – |
| O=C(Nc1ccc2[nH]nc(-c3ccncc3)c2c1)[C@@H]1CCN(CC(=O)N2CCN(c3ccc(-c4ncccn4)cc3)CC2)C1 | 23.1 nM (active) and 468 nM (active) | – | inactive | 4.47 µM (active) | – | – |
| COc1ccnc2[nH]cc(C(=O)C(=O)N3CCN(C(=O)c4ccccc4)C[C@H]3C)c12 | inactive | 1.31% | inactive | – | – | – |
| C[C@]12CCCN1CC1=NNC(=O)c3cc(F)cc4[nH]c2c1c34 | 6.61 µM (active) | -23.5% | inactive | – | – | – |
| O=C(NCC(=O)N1CCCC1)Nc1ccc2cnccc2c1 | 8.2 µM (active) | -10.6% | inactive | – | – | – |

| Structure (SMILES) | Potency [1] | activity (max response) [2] | Potency [3] | Potency [2] | viability, % of control [1] | activity change, negative = viability loss [3] |
| --- | --- | --- | --- | --- | --- | --- |
| CCOC(=O)[C@H](CCc1ccccc1)N[C@H]1CCc2ccccc2N(CC(=O)O)C1=O | 16.6 µM (active) | -3.37% | inactive | – | – | – |
| CNC(=O)CCc1cc(-c2ccc(-c3ccc(C(F)(F)F)cc3)cc2)n(-c2ccc(N3CCNCC3)cc2)n1 | 2.09 µM (active) | – | 7.08 µM (active) | 3.98 µM (active) | – | – |
| CC(Cc1ccccc1)(NC(=O)CN)c1ccccc1 (stereo not given) | inactive | 8.44% | inactive | – | – | – |
| C=C[C@H]1CN2CCC1C[C@@H]2C(O)c1ccnc2ccc(OC)cc12 (stereo not given in full) | 14.8 µM (active) | 3.34% | inactive | – | – | – |
| COc1cccc(-c2cc(F)ccc2C2Cc3nc(N)nc(C)c3C(=O)N2)n1 (stereo not given) | 0.0186 µM (active) | – | 0.0501 µM (active) | 0.112 µM (active) | – | – |
| Cc1cc(/C=c2/sc3nc4ccccc4n3c2=O)c(C)n1-c1ccccc1 | 10.5 µM (active) | -15.5% | inactive | – | – | – |
| N/C(=N\N=C\c1ccc(Cl)cc1)N/N=C/c1ccc(Cl)cc1 | inactive | -4.76% | inactive | – | – | – |
| CC(=O)OC(C)OC(=O)C(C)c1ccc(-c2ccccc2)c(F)c1 (stereo not given) | inactive | 9.22% | inactive | – | – | – |
| OC[C@H]1O[C@@H](n2cnc3c(=S)nc[nH]c32)[C@H](O)[C@@H]1O | 1.19 µM (active) | – | 2.31 µM (active) | 9.2 µM (active) | – | – |
| Cc1cc(Oc2ccc3nc(COc4ccc(CC5SC(=O)NC5=O)cc4)n(C)c3c2)cc(C)c1N (stereo not given) | 16.6 µM (active) | -6.08% | inactive | – | – | – |
| Nc1ccc(O)cc1 | inactive | 0.149% | inactive | – | – | – |
| N#Cc1c(N)nc(N)nc1N[C@H](c1nc2c(F)ccc(Cl)c2c(=O)n1-c1cccnc1)C1CC1 | 10.5 µM (active) | -22.7% | 22.4 µM (active) | – | – | – |
| COc1ccc(Cl)c(Nc2nc3ccccc3nc2NS(=O)(=O)c2cccc(NC(=O)C(C)(C)N)c2)c1 | 8.2 µM (active) | – | 20 µM (active) | 25.1 µM (active) | – | – |
| CN(C)CCC[C@@]1(c2ccc(F)cc2)OCc2cc(C#N)ccc21 | 8.41 µM (active) | -9.39% | inactive | – | – | – |
| CCCCCN=C(N)N/N=C/c1c[nH]c2ccc(OC)cc12 | 2.66 µM (active) | – | 23.1 µM (active) | 13 µM (active) | – | – |
| CC1=C(/C=C/C(C)=C/C=C/C(C)=C/C(=O)Nc2ccc(O)cc2)C(C)(C)CCC1 | 2.66 µM (active) and 7.42 µM (active) | – | 4.61 µM (active) | 1.84 µM (active) | – | – |
| C/C(=C(\CCO)SS/C(CCO)=C(\C)N(C=O)Cc1cnc(C)nc1N)N(C=O)Cc1cnc(C)nc1N | inactive | 7.36% | inactive | – | – | – |
| Cc1ccc(O)cc1 | inactive | 11.5% | inactive | – | – | – |
| C[C@H]1CNCCCN1S(=O)(=O)c1cccc2cncc(F)c12 | inactive | -17.2% | inactive | – | – | – |
| COCCc1ccc(OCC(O)CNC(C)C)cc1 (stereo not given) | inactive | -3.54% | inactive | – | – | – |
| COCCOc1ccc(N2CCN(CCn3ncc4c3nc(N)n3nc(-c5ccco5)nc43)CC2)cc1 | 0.103 µM (active) | -19.9% | inactive | – | – | – |
| CCN(CC)CCN | inactive | 6.69% | inactive | – | – | – |
| COc1ccc2cc1Oc1cc3c(cc1OC)CC[N+](C)(C)[C@H]3Cc1ccc(cc1)Oc1c(OC)c(OC)cc3c1[C@@H](C2)[N+](C)(C)CC3 | inactive | 15.7% | inactive | – | – | – |
| CN(C)CCn1nnnc1SCC1=C(C(=O)O)N2C(=O)[C@@H](NC(=O)Cc3csc(N)n3)[C@H]2SC1 | inactive | 8.48% | inactive | – | – | – |
| CC1CCc2c(N3CCC(O)CC3)c(F)cc3c(=O)c(C(=O)O)cn1c23 (stereo not given) | inactive | -4.15% | inactive | – | – | – |
| CC(=O)O[C@]1(C(C)=O)CC[C@H]2[C@@H]3C=C(Cl)C4=CC(=O)CC[C@]4(C)[C@H]3CC[C@@]21C | 11.9 µM (active) | -0.809% | inactive | – | – | – |
| O=c1ncccn1[C@@H]1O[C@H](CO)[C@@H](O)[C@H]1O | 16.6 µM (active) | -5.69% | inactive | – | – | – |
